# Publication PMC12864922, “TDP-43 directly inhibits mRNA accumulation in neurites through modulation of mRNA stability”
# In all, about 9,900 sequences were measured (“r (bound/input frequency ratio)”: median about 0.7, highest 2% from about 6.5 on). Shown is part of a subset that was picked to be rich in the highest values.
# B1: ENSMUSG00000028439.233|Fam219a (ssRNA)
# RNA: GGGAGUUCUACAGUCCGACGAUCGCUUCGAUAUCCGCAUGCUACACCGACAGAGUCUUUUCAUACCAGAAGGAAUUUCUUCACAGGAGUUUCUGCAAAAGACUAUGACAUCUGUGUGUCUGUGGUCUCACGAGGUACCUGGAGGUGUAUGUGCACGGACAUGGGAAGUACGUGAAGAUUUAUUUCGGGAAAAGUGGUGUGUGUGUAGCUGUACUGGGUGUCAUGUAUGCUGUUGCUUCUGCUGCUGGUCUGGUCUGAGGGAGGAAAGCUGAGGCUGUAGCUCAGUGAGAUGGUGGCUCUCCCACUCUUGCGGUCGCACUAGUGUGGAAUUCUCGGGUGUCAAGG
# B2: ENSMUSG00000058297.18|Spock2|143:147;151:164;173:184;198:204;213:222;228:253 (ssRNA)
# RNA: GGGAGUUCUACAGUCCGACGAUCGCUUCGAUAUCCGCAUGCUAAGCCCUCGACGGCCUCGGCAGGCCAGGGUGCCGACGGCCAGAAAGACAGGCCAGAAGAGACCUGGACAACAGCAGGCAACUUAGCAAAUGGAUCCGGAAGUCAGUGCGGAGGACCCUGGCUCCAGUGGGGGAGGACUGGGGACACACGCUACACACAUACACACAUAUGAGAACACACACAUACAUGUGAGAUGUGACACACACAUGUGAGAACACACAUACUGAGAACACACACACACACACACACACACACAUGUGAGCUCUUGCGGUCGCACUAGUGUGGAAUUCUCGGGUGUCAAGG
# B3: ENSMUSG00000058297.19|Spock2 (ssRNA)
# RNA: GGGAGUUCUACAGUCCGACGAUCGCUUCGAUAUCCGCAUGCUACGACGGCCUCGGCAGGCCAGGGUGCCGACGGCCAGAAAGACAGGCCAGAAGAGACCUGGACAACAGCAGGCAACUUAGCAAAUGGAUCCGGAAGUCAGUGCGGAGGACCCUGGCUCCAGUGGGGGAGGACUGGGGAGUGUGGCUUGUGUGUAUGUGUGAUAUGAGAUGUGUGUGUAUGAUGUGAGAUGUGAGUGUGUGAUGUGAGAUGUGUGUAUGUGAGAUGUGUGUGUGUGUGUGUGUGUGUGUGAUGUGAGUCACCCCUCUUGCGGUCGCACUAGUGUGGAAUUCUCGGGUGUCAAGG
# B4: ENSMUSG00000058297.21|Spock2|125:129;133:146;155:166;180:186;195:204;210:235 (ssRNA)
# RNA: GGGAGUUCUACAGUCCGACGAUCGCUUCGAUAUCCGCAUGCUACAGGCCAGGGUGCCGACGGCCAGAAAGACAGGCCAGAAGAGACCUGGACAACAGCAGGCAACUUAGCAAAUGGAUCCGGAAGUCAGUGCGGAGGACCCUGGCUCCAGUGGGGGAGGACUGGGGACACACGCUACACACAUACACACAUAUGAGAACACACACAUACAUGUGAGAUGUGACACACACAUGUGAGAACACACAUACUGAGAACACACACACACACACACACACACACAUGUGAGUCACCCAAAGGUCCCUAUCUCUUGCGGUCGCACUAGUGUGGAAUUCUCGGGUGUCAAGG
# B5: ENSMUSG00000058297.18|Spock2 (ssRNA)
# RNA: GGGAGUUCUACAGUCCGACGAUCGCUUCGAUAUCCGCAUGCUAAGCCCUCGACGGCCUCGGCAGGCCAGGGUGCCGACGGCCAGAAAGACAGGCCAGAAGAGACCUGGACAACAGCAGGCAACUUAGCAAAUGGAUCCGGAAGUCAGUGCGGAGGACCCUGGCUCCAGUGGGGGAGGACUGGGGAGUGUGGCUUGUGUGUAUGUGUGAUAUGAGAUGUGUGUGUAUGAUGUGAGAUGUGAGUGUGUGAUGUGAGAUGUGUGUAUGUGAGAUGUGUGUGUGUGUGUGUGUGUGUGUGAUGUGAGCUCUUGCGGUCGCACUAGUGUGGAAUUCUCGGGUGUCAAGG
# B6: ENSMUSG00000058297.20|Spock2 (ssRNA)
# RNA: GGGAGUUCUACAGUCCGACGAUCGCUUCGAUAUCCGCAUGCUACCUCGGCAGGCCAGGGUGCCGACGGCCAGAAAGACAGGCCAGAAGAGACCUGGACAACAGCAGGCAACUUAGCAAAUGGAUCCGGAAGUCAGUGCGGAGGACCCUGGCUCCAGUGGGGGAGGACUGGGGAGUGUGGCUUGUGUGUAUGUGUGAUAUGAGAUGUGUGUGUAUGAUGUGAGAUGUGAGUGUGUGAUGUGAGAUGUGUGUAUGUGAGAUGUGUGUGUGUGUGUGUGUGUGUGUGAUGUGAGUCACCCAAAGGUCUCUUGCGGUCGCACUAGUGUGGAAUUCUCGGGUGUCAAGG
# B7: ENSMUSG00000058297.20|Spock2|131:135;139:152;161:172;186:192;201:210;216:241 (ssRNA)
# RNA: GGGAGUUCUACAGUCCGACGAUCGCUUCGAUAUCCGCAUGCUACCUCGGCAGGCCAGGGUGCCGACGGCCAGAAAGACAGGCCAGAAGAGACCUGGACAACAGCAGGCAACUUAGCAAAUGGAUCCGGAAGUCAGUGCGGAGGACCCUGGCUCCAGUGGGGGAGGACUGGGGACACACGCUACACACAUACACACAUAUGAGAACACACACAUACAUGUGAGAUGUGACACACACAUGUGAGAACACACAUACUGAGAACACACACACACACACACACACACACAUGUGAGUCACCCAAAGGUCUCUUGCGGUCGCACUAGUGUGGAAUUCUCGGGUGUCAAGG
# B8: ENSMUSG00000058297.5|Spock2|221:225;229:242;251:259 (ssRNA)
# RNA: GGGAGUUCUACAGUCCGACGAUCGCUUCGAUAUCCGCAUGCUAAGAAGAGGCAGGGGAGGAGGCCGAGGAGGAGGAGGGUGAGGCGGGUGAGGCAGAUGAUGGAGGCUACAUCUGGUAGAUAGCCCUCGACGGCCUCGGCAGGCCAGGGUGCCGACGGCCAGAAAGACAGGCCAGAAGAGACCUGGACAACAGCAGGCAACUUAGCAAAUGGAUCCGGAAGUCAGUGCGGAGGACCCUGGCUCCAGUGGGGGAGGACUGGGGACACACGCUACACACAUACACACAUAUGAGAACACACACAACUCUUGCGGUCGCACUAGUGUGGAAUUCUCGGGUGUCAAGG
# B9: ENSMUSG00000058297.19|Spock2|137:141;145:158;167:178;192:198;207:216;222:247 (ssRNA)
# RNA: GGGAGUUCUACAGUCCGACGAUCGCUUCGAUAUCCGCAUGCUACGACGGCCUCGGCAGGCCAGGGUGCCGACGGCCAGAAAGACAGGCCAGAAGAGACCUGGACAACAGCAGGCAACUUAGCAAAUGGAUCCGGAAGUCAGUGCGGAGGACCCUGGCUCCAGUGGGGGAGGACUGGGGACACACGCUACACACAUACACACAUAUGAGAACACACACAUACAUGUGAGAUGUGACACACACAUGUGAGAACACACAUACUGAGAACACACACACACACACACACACACACAUGUGAGUCACCCCUCUUGCGGUCGCACUAGUGUGGAAUUCUCGGGUGUCAAGG
# B10: ENSMUSG00000058297.21|Spock2 (ssRNA)
# RNA: GGGAGUUCUACAGUCCGACGAUCGCUUCGAUAUCCGCAUGCUACAGGCCAGGGUGCCGACGGCCAGAAAGACAGGCCAGAAGAGACCUGGACAACAGCAGGCAACUUAGCAAAUGGAUCCGGAAGUCAGUGCGGAGGACCCUGGCUCCAGUGGGGGAGGACUGGGGAGUGUGGCUUGUGUGUAUGUGUGAUAUGAGAUGUGUGUGUAUGAUGUGAGAUGUGAGUGUGUGAUGUGAGAUGUGUGUAUGUGAGAUGUGUGUGUGUGUGUGUGUGUGUGUGAUGUGAGUCACCCAAAGGUCCCUAUCUCUUGCGGUCGCACUAGUGUGGAAUUCUCGGGUGUCAAGG
# B11: ENSMUSG00000058297.22|Spock2 (ssRNA)
# RNA: GGGAGUUCUACAGUCCGACGAUCGCUUCGAUAUCCGCAUGCUAAGGGUGCCGACGGCCAGAAAGACAGGCCAGAAGAGACCUGGACAACAGCAGGCAACUUAGCAAAUGGAUCCGGAAGUCAGUGCGGAGGACCCUGGCUCCAGUGGGGGAGGACUGGGGAGUGUGGCUUGUGUGUAUGUGUGAUAUGAGAUGUGUGUGUAUGAUGUGAGAUGUGAGUGUGUGAUGUGAGAUGUGUGUAUGUGAGAUGUGUGUGUGUGUGUGUGUGUGUGUGAUGUGAGUCACCCAAAGGUCCCUAUGUUAUUCUCUUGCGGUCGCACUAGUGUGGAAUUCUCGGGUGUCAAGG
# Molecular target: TDP-43 (Homo sapiens, UniProt Q13148 1-414)
# Sequence (Q13148 whole entry): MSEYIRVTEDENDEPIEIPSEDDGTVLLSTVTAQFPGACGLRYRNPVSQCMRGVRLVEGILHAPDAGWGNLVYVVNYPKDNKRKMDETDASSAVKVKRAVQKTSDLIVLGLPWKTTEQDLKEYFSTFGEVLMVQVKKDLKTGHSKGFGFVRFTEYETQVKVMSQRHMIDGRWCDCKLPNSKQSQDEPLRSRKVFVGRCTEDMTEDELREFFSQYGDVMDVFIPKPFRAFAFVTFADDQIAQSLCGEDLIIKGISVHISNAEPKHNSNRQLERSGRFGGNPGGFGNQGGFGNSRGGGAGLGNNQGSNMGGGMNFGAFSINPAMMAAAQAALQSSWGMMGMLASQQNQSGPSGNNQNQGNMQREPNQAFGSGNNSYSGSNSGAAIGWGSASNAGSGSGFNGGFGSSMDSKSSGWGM
# Assay: RNA Bind-n-Seq with designed 260-mer pool; 25 mM Tris-HCl, 150 mM KCl, 3 mM MgCl2, BSA (printed 500 mg/mL), 20 units/mL SUPERase IN; pH not stated; 500 nM RNA pool, 1 h, 4 C; TDP-43 5, 50, 500 nM; high values mean tight binding
# Settings: protein: recombinant; tags: SBP (GST cleaved off with PreScission; pGEX-GST-SBP)
# In short: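 In 25 mM Tris-HCl, 150 mM KCl, 3 mM MgCl2, BSA and SUPERase IN, 500 nM of an in vitro-transcribed 260-nt 3′ UTR oligo pool was incubated for 1 h at 4 °C with SBP-tagged TDP-43 (5, 50 or 500 nM) captured on streptavidin beads. RNA remaining after washes was biotin-eluted, reverse transcribed, PCR-amplified and sequenced. Binding, R, is the bound-sample abundance of each oligo, normalized to mapped reads, divided by its abundance in input. Each duplicate used a separate, independent protein batch.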
row,Binder,binding signal
1,B1,3.93 R (bound/input frequency ratio)
2,B2,3.16 R (bound/input frequency ratio)
3,B3,6.67 R (bound/input frequency ratio)
4,B4,2.78 R (bound/input frequency ratio)
5,B5,7.4 R (bound/input frequency ratio)
6,B6,8.16 R (bound/input frequency ratio)
7,B7,1.82 R (bound/input frequency ratio)
8,B8,2.97 R (bound/input frequency ratio)
9,B9,3.73 R (bound/input frequency ratio)
10,B10,6.78 R (bound/input frequency ratio)
11,B11,5.79 R (bound/input frequency ratio)
